Assay results reported in the supplement of paper PMC8387472.

Columns and labels:
Assay in all cases: fraction of edited reads among all mapped reads; higher = more Cas9 editing
Settings in all cases: mESC; 2uM; 72 h treatment, harvest day 5
[1] = compound: Cc1cc(C)nc(SCC(=O)Nc2ncc(Cc3cccc4ccccc34)s2)n1
[2] = compound: Cc1ccc(C(=O)NCCCCCC(=O)Nc2ccccc2N)cc1
[3] = compound: Cc1cccc(CC(=O)N2CCc3c2ccc(-c2cn(C)c4ncnc(N)c24)c3F)n1
[4] = compound: NC(=O)c1ccc2nc(-c3ccc(Oc4ccc(Cl)cc4)cc3)[nH]c2c1 [Chk 2 inhibitor II (BML-277)]
Tucidinostat (Chidamide) = compound: Nc1cc(F)ccc1NC(=O)c1ccc(CNC(=O)/C=C/c2cccnc2)cc1 [Tucidinostat (Chidamide)]
Pemetrexed = compound: Nc1nc2[nH]cc(CCc3ccc(C(=O)N[C@@H](CCC(=O)O)C(=O)O)cc3)c2c(=O)[nH]1 [Pemetrexed]
[5] = compound: Nc1ncnc2c1c(-c1cnc3[nH]ccc3c1)nn2C1CCCC1
[6] = compound: O=C(c1cccc(Cl)c1F)N1CCN(Cc2cccc(Nc3nccs3)n2)CC1
Kenpaullone = compound: O=C1Cc2c([nH]c3ccc(Br)cc23)-c2ccccc2N1 [Kenpaullone]
Genistein = compound: O=c1c(-c2ccc(O)cc2)coc2cc(O)cc(O)c12 [Genistein]

| Target | fraction of edited reads among all mapped reads [1] | fraction of edited reads among all mapped reads [2] | fraction of edited reads among all mapped reads [3] | fraction of edited reads among all mapped reads [4] | fraction of edited reads among all mapped reads (Tucidinostat (Chidamide)) | fraction of edited reads among all mapped reads (Pemetrexed) | fraction of edited reads among all mapped reads [5] | fraction of edited reads among all mapped reads [6] | fraction of edited reads among all mapped reads (Kenpaullone) | fraction of edited reads among all mapped reads (Genistein) |
| --- | --- | --- | --- | --- | --- | --- | --- | --- | --- | --- |
| 17.0 (DMSO control at this site: 1-bp insertion 0.112, MH deletion 0.348, edited 0.058) CCATAGCGCGATAAATATGACGGCTCATCCTGTATGACGGCTCATCCTGTATCAACTGTCC | 0.123 | 0.0669 | 0.086 | 0.0753 | 0.0619 | 0.0836 | 0.0703 | 0.0546 | 0.184 | 0.0864 |
| 32.0 (DMSO control at this site: 1-bp insertion 0.03, MH deletion 0.85, edited 0.898) AGAAGTCCAGGATCAGGGGGACTGGGGTCGGGAGGGTGGGGCAGGAAGGAAGCCAGAATCA | 0.946 | 0.904 | 0.925 | 0.917 | 0.9 | 0.87 | 0.891 | 0.849 | 0.951 | 0.923 |
| 46.0 TTAAGAGCAATGTTCACGCAACTTGAAATTATATCTGTGGTCTTCAAATTGTCTTTTGTCA | – | 0.1 | – | – | 0.0602 | 0.136 | 0.105 | – | – | 0.116 |
| 34.0 (DMSO control at this site: 1-bp insertion 0.184, MH deletion 0.385, edited 0.103) ATTATAGGACCCTGAGGGAGCAGAGATGTGGGAATGGGGGCCGAGCCAATTGTGATGTAAG | 0.159 | 0.112 | 0.134 | 0.113 | 0.104 | 0.0912 | 0.0944 | 0.0799 | 0.18 | 0.112 |
| 29.0 (DMSO control at this site: 1-bp insertion 0.084, MH deletion 0.745, edited 0.133) TTGATGAACTTCCTCTTCTTCTCATGTCTCCGGTCTCCGGTAGGCCACGTGCATGGCCACT | 0.239 | 0.147 | 0.189 | 0.165 | 0.129 | 0.13 | 0.144 | 0.0932 | 0.261 | 0.18 |
| 44.0 (DMSO control at this site: 1-bp insertion 0.181, MH deletion 0.512, edited 0.123) ACACATACCTTCTTCGAGGCAGCCAGCATGATGAGACAGGTCTCCCACAAACACATCGTGT | 0.232 | 0.141 | 0.191 | 0.167 | 0.124 | 0.138 | 0.124 | 0.11 | 0.265 | 0.167 |
| 31.0 (DMSO control at this site: 1-bp insertion 0.315, MH deletion 0.329, edited 0.026) ACCTCCACAGGCTGGGTGGCCCGGAGGCTGGGCGGCCCGGAGGCTGGGCTGGGCGAGTATC | 0.0451 | 0.0289 | – | – | 0.0207 | 0.0406 | 0.0296 | 0.0243 | 0.0456 | 0.026 |
| 2.0 (DMSO control at this site: 1-bp insertion 0.364, MH deletion 0.356, edited 0.125) GGTGCCCCCGAGACCTACGCGAACCGAAATCGATGTCCGGTGCGCAAGCAGGGCTGGCGTC | 0.231 | 0.128 | 0.18 | 0.147 | 0.115 | 0.129 | 0.137 | 0.102 | 0.286 | 0.169 |
| 27.0 CCAGAATTAGAACATATCATCTGGACCCTTTTCCATCTGGACCCTTTTCCAGCACACCCTG | 0.0968 | 0.0456 | – | – | 0.0322 | – | 0.0403 | – | 0.141 | 0.0708 |
| 28.0 (DMSO control at this site: 1-bp insertion 0.035, MH deletion 0.77, edited 0.142) TGGTTCTTCCTTTGTAGAGAGTGTTCATCTGGGAATCTGGGACTTGGATGAGACAATCATT | 0.267 | 0.152 | 0.212 | 0.19 | 0.126 | 0.14 | 0.153 | 0.11 | 0.297 | 0.198 |
| 47.0 (DMSO control at this site: 1-bp insertion 0.095, MH deletion 0.585, edited 0.118) GAGTGGTCCCGAGCCAGGAACTGTGTGTGTTGCAGGGGGGCAGTAACTCCCCAACTCCCTC | 0.199 | 0.123 | 0.171 | 0.143 | 0.0948 | 0.12 | 0.129 | 0.0848 | 0.244 | 0.148 |
| 16.0 (DMSO control at this site: 1-bp insertion 0.172, MH deletion 0.29, edited 0.05) CGGACTGCACACATGGGTAGGATCGTGCACGCGAGGTAGGATCGTGCACGCGAAGTTATTC | 0.0974 | 0.052 | 0.0804 | 0.0597 | 0.0541 | 0.0594 | 0.0586 | 0.043 | 0.128 | 0.0716 |
| 30.0 (DMSO control at this site: 1-bp insertion 0.074, MH deletion 0.67, edited 0.142) GAGCTGGCATGAGTATTTGTGCCACATGGCTCCCACATGGCTCCACATGCAAGTTTGAAAC | 0.226 | 0.147 | 0.212 | 0.179 | 0.129 | 0.148 | 0.143 | 0.112 | 0.286 | 0.191 |
| 21.0 CGATTGAGAGTCAAACGGGCCAGAAAACTCCGGGAACGGGCCAGAAAACTCCGGGGCATGG | 0.198 | 0.121 | – | 0.14 | 0.116 | 0.124 | 0.103 | – | 0.273 | 0.136 |
| 38.0 (DMSO control at this site: 1-bp insertion 0.063, MH deletion 0.487, edited 0.17) GGGCTGGGTGCTAAAATGAGGAGCTCCAAGAAGACTGAGGTGAACCTGGAGGCCCCTGAGC | 0.27 | 0.178 | 0.197 | 0.187 | 0.181 | 0.167 | 0.146 | 0.128 | 0.316 | 0.198 |
| 40.0 (DMSO control at this site: 1-bp insertion 0.072, MH deletion 0.192, edited 0.189) GCGAATCAACTGTTCAACAACAGCAGCAGCCACCTGGAGGACTACAGTGGCCTGTCCGTGT | 0.334 | 0.199 | 0.298 | 0.238 | 0.193 | 0.179 | 0.201 | 0.142 | 0.432 | 0.24 |
| 45.0 (DMSO control at this site: 1-bp insertion 0.017, MH deletion 0.666, edited 0.101) TTACACAGCATGAACTGCTAGGTGATGATGTCAGATTCGGTTTTACTAACTTCTCCAAAAA | 0.195 | 0.111 | 0.151 | 0.127 | 0.0928 | 0.0998 | 0.0941 | 0.069 | 0.233 | 0.139 |
| 19.0 (DMSO control at this site: 1-bp insertion 0.121, MH deletion 0.101, edited 0.057) TCTGCAGGGGTCGGAACCCGGGGGCTAGGGCTATCCCGGGGGCTAGGGCTATTAGCGAACC | 0.112 | 0.0637 | 0.0933 | 0.0726 | 0.0662 | 0.0698 | 0.0701 | 0.0542 | 0.141 | 0.0811 |
| 22.0 (DMSO control at this site: 1-bp insertion 0.573, MH deletion 0.229, edited 0.045) CTGATGGTTGAAGGATTTAGCCGGGGTCCTAGACGCCGGGGTCCTAGACGAAAGGGCCACG | 0.0884 | 0.0476 | 0.0695 | 0.0586 | 0.0454 | 0.056 | – | 0.0278 | 0.117 | 0.0556 |
